This note sets out measurements from PubChem BioAssay (NCI).

Compounds without any hit were thinned out: in the full panel of roughly 83,000, 20% have a hit.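 The endpoint reported here, percent growth, reads 100 for growth as untreated, 0 for no net growth and -100 for all cells dead.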 Unmarked numbers belong to inactive results. Activity calls are given as the source filed them. The calls were made as follows: active = growth percent below 10; inactive = the rest.

In this test the test system is OVCAR-4 ovarian. The experiment in a line: NCI-60 one-dose screen, 48 h (100 = growth as untreated, 0 = no growth, -100 = all killed). The settings on record: 10 µM unless noted.
As to `CN1C(=O)NC(Cc2c[nH]c3c(Cl)cccc23)C1=O` (stereo not given), the growth was 101%. As to `COc1ccc(C(=O)OC2C(OC3C(O)COC(O[C@H]4C[C@H]5[C@@H]6CC=C7C[C@@H](O)CC[C@]7(C)[C@H]6CC[C@]5(C)[C@H]4[C@H](C)C(=O)CCC(C)C)C3OC(C)=O)OCC(O)C2O)cc1` (stereo not given in full), the growth was 52.1%. With `C[C@@H]1N=C(c2ccc3ccccc3c2)Nc2nc3ccccn3c2C1=O` the figure was 74.5%; with `CS(=O)(=O)c1ccc(C(=O)N/N=C/c2ccccc2Cl)cc1`, 95.9%.

Turning to `CC1=C(O)C(=O)CC1`, the growth was 105%.

For the compound `O=C(N/N=C/c1ccc([N+](=O)[O-])cc1)c1ccccc1Nc1ccnc(C(F)(F)F)c1`, the growth is 61.1%.

Consider `Cc1ccc(C(CN(C)C)C(=O)c2ccccc2)cc1` (stereo not given), for which the growth was 33.2%. `CN1CCC2(CC1)N=C(SCC(=O)Nc1cnc3ccccc3c1)C(c1ccc(Br)cc1)=N2`: the growth was 65.8%. With `Nc1c(C(=O)C[C@@H](N)CO)ccc2c1C(=O)CCO2` the figure was 86.4%; with `Cc1ccncc1NC=O`, 108%; with `Cc1c2c(cc3c1[nH]c1ccccc13)C=NCC2`, 94%.

On to `O=S1(=O)NCCCN1CCNc1nccc(-c2c(-c3cccc(O)c3)nc3sccn23)n1`, for which the growth was 85.4%. With `COc1ccc2nc3cc(Cl)ccc3c(NC(=O)CSc3ccc(Cl)cc3)c2c1` the figure was -96.8% (active); with `CCCC(CCC)(C(N)=O)C(=O)O`, 101%; with `C=CCCCCOc1cccc(/C=C2\N=C3SCCCN3C2=O)c1`, 87.6%.
